A short description of assay [1]: NCI Yeast Anticancer Drug Screen. Data for the rad50 strain (AID 155).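 Also: 0% = growth of vehicle-only cultures of the same strain.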 The conditions noted are these: S. cerevisiae rad50 strain growth inhibition, stronger effect = higher value. A digest of the protocol: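 Cells are treated with compound, grown, and their growth is then scored against vehicle-only cultures of the same repair-deficient yeast strain.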
Assay [2] can be described thus: NCI Yeast Anticancer Drug Screen. Data for the mec2-1 strain (AID 157). The conditions noted are these: S. cerevisiae mec2-1 strain, stronger effect = higher value. The gist of the method:
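Compounds were applied to mec2-1 yeast cells. Their growth was then compared with that of vehicle-treated cultures to give growth inhibition.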

Assay [3] is described as follows: NCI Yeast Anticancer Drug Screen. Data for the sgs1 mgt1 strain (AID 161).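 Also: 0% = growth of cultures given vehicle only.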 Conditions: S. cerevisiae sgs1 mgt1 strain, stronger effect = higher value. The gist of the method:
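This yeast growth screen uses a strain with defined DNA-repair lesions; compound-treated growth is compared with vehicle-treated growth.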

Assay [4] is described as follows: NCI Yeast Anticancer Drug Screen. Data for the cln2 rad14 strain (AID 165).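 Also: 0% = growth equal to vehicle treated cultures.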 The conditions noted are these: S. cerevisiae cln2 rad14 strain, stronger effect = higher value. A digest of the protocol: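 Strain: cln2 rad14 yeast, altered in cell cycle control and DNA damage repair. Read-out: growth inhibition vs vehicle.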
Assay [5] can be described thus: NCI Yeast Anticancer Drug Screen. Data for the bub3 strain (AID 167). The conditions noted are these: S. cerevisiae bub3 mutant strain, stronger effect = higher value. A digest of the protocol: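 Part of a panel of yeast mutants defective in DNA damage repair or cell cycle regulation. Each strain is grown with compound, and inhibition is calculated relative to solvent-treated cultures.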

Assay [6] in a line: NCI Yeast Anticancer Drug Screen. Data for the mlh1 rad18 strain (AID 175). The conditions noted are these: S. cerevisiae mlh1 rad18 strain growth inhibition, stronger effect = higher value. The gist of the method: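 A repair-deficient yeast strain is exposed to test compound, and growth is scored relative to vehicle-treated controls.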
Where [7] appears, read: at 5.0 µM (retest, dose inferred, filed as 0.5).
[8] abbreviates: at 50.0 µM (retest, dose inferred, filed as 5.0).

This is part of a sample that, as a whole, favours compounds with a hit. Of some 79,000 tested, about 15% had one in any assay. Unmarked numbers belong to inactive results. The source made the active and inactive calls. Rule as the data show it: active = growth inhibition above about 70%; inactive = the rest.

As for `Cc1cc(=O)[nH]c2cc3oc4ccccc4c3cc12`, the growth inhibition was 30% in assay [1] (setting [7]); 94% (active) in assay [1] (setting [8]); 95.2% (active) in assay [1] (at 50.0 µM); -5% in assay [2] (setting [7]); 39% in assay [2] (setting [8]); 32.4% in assay [2] (at 50.0 µM). The growth inhibition in assay [3] (setting [7]) was 11%; in assay [3] (setting [8]), 40%; in assay [3] (at 50.0 µM), 17.6%; in assay [4] (setting [7]) it was 9%; in assay [4] (setting [8]), 36%; in assay [4] (at 50.0 µM) it was 68.1%. Moreover, the growth inhibition is -13% in assay [5] (setting [7]); 45% in assay [5] (setting [8]); 81% (active) in assay [5] (at 50.0 µM); 23% in assay [6] (setting [7]); 80% (active) in assay [6] (setting [8]); 78.9% (active) in assay [6] (at 50.0 µM).
As for `CC(C)/C(Cl)=N/OC(NC(=O)Nc1ccc(Cl)c(Cl)c1)(C(F)(F)F)C(F)(F)F`, the growth inhibition in assay [1] (setting [7]) was 7%; in assay [1] (setting [8]) it was 99% (active); in assay [1] (at 50.0 µM) it was 99.2% (active); in assay [2] (setting [7]) it was 9%; in assay [2] (setting [8]), 100% (active); in assay [2] (at 50.0 µM), 99.6% (active). The growth inhibition was 5% in assay [3] (setting [7]); 100% (active) in assay [3] (setting [8]); 99.5% (active) in assay [3] (at 50.0 µM); 26% in assay [4] (setting [7]); 99% (active) in assay [4] (setting [8]); 99.2% (active) in assay [4] (at 50.0 µM). Further, the growth inhibition in assay [5] (setting [7]) is 40%; in assay [5] (setting [8]), 100% (active); in assay [5] (at 50.0 µM), 99.5% (active); in assay [6] (setting [7]) it was 23%; in assay [6] (setting [8]), 99% (active); in assay [6] (at 50.0 µM), 99.5% (active).
`Oc1ccc(Cc2cc(Cl)cc(Cl)c2O)cc1Cl`: the growth inhibition in assay [1] (setting [7]) is 84% (active); in assay [1] (setting [8]), 100% (active); in assay [1] (at 50.0 µM), 99.5% (active); in assay [2] (setting [7]) it was 84% (active); in assay [2] (setting [8]), 99% (active); in assay [2] (at 50.0 µM), 99.7% (active). Also, the growth inhibition in assay [3] (setting [7]) is 68%; in assay [3] (setting [8]), 99% (active); in assay [3] (at 50.0 µM), 99.4% (active); in assay [4] (setting [7]), 91% (active); in assay [4] (setting [8]) it was 99% (active); in assay [4] (at 50.0 µM), 99.3% (active). Further, the growth inhibition in assay [5] (setting [7]) is 70% (active); in assay [5] (setting [8]), 100% (active); in assay [5] (at 50.0 µM), 99.3% (active); in assay [6] (setting [7]) it was 94% (active); in assay [6] (setting [8]) it was 100% (active); in assay [6] (at 50.0 µM), 99.2% (active).
For `C[CH2][Sn]([CH2]C)([O]C(=O)c1cc(OC)c(OC)c(OC)c1)[O][Sn]([CH2]C)([CH2]C)[O]C(=O)c1cc(OC)c(OC)c(OC)c1`, the growth inhibition was 33% in assay [1] (setting [7]); 79% (active) in assay [1] (setting [8]); 1.2% in assay [1] (at 50.0 µM); 30% in assay [2] (setting [7]); 91% (active) in assay [2] (setting [8]); 12.7% in assay [2] (at 50.0 µM). The growth inhibition is 31% in assay [3] (setting [7]); 85% (active) in assay [3] (setting [8]); 23.6% in assay [3] (at 50.0 µM); 8% in assay [4] (setting [7]); 61% in assay [4] (setting [8]); 21.9% in assay [4] (at 50.0 µM). The growth inhibition in assay [5] (setting [7]) was 36%; in assay [5] (setting [8]), 94% (active); in assay [5] (at 50.0 µM) it was 9.15%; in assay [6] (setting [7]) it was 27%; in assay [6] (setting [8]), 85% (active); in assay [6] (at 50.0 µM) it was 61%.
Turning to `CCCC(C(=O)OCCN1CCCC1(C)C)C1CCCC1` (stereo not given), the growth inhibition in assay [1] (setting [7]) is 17%; in assay [1] (setting [8]), 38%; in assay [1] (at 50.0 µM), 41%; in assay [2] (setting [7]), 10%; in assay [2] (setting [8]), 46%; in assay [2] (at 50.0 µM), 39%. Further, the growth inhibition in assay [3] (setting [7]) was 24%; in assay [3] (setting [8]) it was 58%; in assay [3] (at 50.0 µM) it was 48%; in assay [4] (setting [7]), 29%; in assay [4] (setting [8]) it was 58%; in assay [4] (at 50.0 µM), 70.7% (active). Further, the growth inhibition was 45% in assay [5] (setting [7]); 62% in assay [5] (setting [8]); 36.5% in assay [5] (at 50.0 µM); 36% in assay [6] (setting [7]); 68% in assay [6] (setting [8]); 40% in assay [6] (at 50.0 µM).
`Cc1c2cnccc2c(C)c2c1c1ccccc1n2CCCCCCNCc1ccccc1`: the growth inhibition in assay [1] (setting [7]) is 9%; in assay [1] (setting [8]), 95% (active); in assay [1] (at 50.0 µM) it was 99% (active); in assay [2] (setting [7]) it was -1%; in assay [2] (setting [8]), 76% (active); in assay [2] (at 50.0 µM), 99.2% (active). The growth inhibition in assay [3] (setting [7]) is 1%; in assay [3] (setting [8]), 91% (active); in assay [3] (at 50.0 µM) it was 99.3% (active); in assay [4] (setting [7]) it was 2%; in assay [4] (setting [8]) it was 83% (active); in assay [4] (at 50.0 µM) it was 98.2% (active). The growth inhibition was 2% in assay [5] (setting [7]); 74% (active) in assay [5] (setting [8]); 98.8% (active) in assay [5] (at 50.0 µM); -3% in assay [6] (setting [7]); 97% (active) in assay [6] (setting [8]); 99% (active) in assay [6] (at 50.0 µM).
As for `CCOC(=O)N1CCN(CCCCCCOc2c(Cl)cc(Cl)cc2Cl)CC1`, the growth inhibition is 45% in assay [1] (setting [7]); 98% (active) in assay [1] (setting [8]); 98.7% (active) in assay [1] (at 50.0 µM); 41% in assay [2] (setting [7]); 99% (active) in assay [2] (setting [8]); 96.1% (active) in assay [2] (at 50.0 µM). The growth inhibition in assay [3] (setting [7]) is 71% (active); in assay [3] (setting [8]), 99% (active); in assay [3] (at 50.0 µM) it was 92% (active); in assay [4] (setting [7]), 58%; in assay [4] (setting [8]), 98% (active); in assay [4] (at 50.0 µM), 98.4% (active). Besides, the growth inhibition was 64% in assay [5] (setting [7]); 98% (active) in assay [5] (setting [8]); 97.2% (active) in assay [5] (at 50.0 µM); 49% in assay [6] (setting [7]); 99% (active) in assay [6] (setting [8]); 98.2% (active) in assay [6] (at 50.0 µM).
With `[Cl][Pt+2][Cl].[NH-]c1cc2ccccc2cc1[NH-]`, the growth inhibition in assay [1] (setting [7]) is 2%; in assay [1] (setting [8]) it was 0%; in assay [1] (at 50.0 µM), 64.5%; in assay [2] (setting [7]) it was -34%; in assay [2] (setting [8]), 16%; in assay [2] (at 50.0 µM), 51.4%. Moreover, the growth inhibition in assay [3] (setting [7]) was 0%; in assay [3] (setting [8]) it was 1%; in assay [3] (at 50.0 µM), 69.2%; in assay [4] (setting [7]), 1%; in assay [4] (setting [8]), 17%; in assay [4] (at 50.0 µM) it was 45%. For the same compound, the growth inhibition in assay [5] (setting [7]) is 0%; in assay [5] (setting [8]), 14%; in assay [5] (at 50.0 µM) it was 20.4%; in assay [6] (setting [7]), 0%; in assay [6] (setting [8]) it was -24%; in assay [6] (at 50.0 µM) it was 76.2% (active).
For the compound `CC12C(=O)N(CC(=O)O)C(=O)C1(C)C1c3ccccc3C2c2ccc3ccccc3c21` (stereo not given), the growth inhibition was 7% in assay [1] (setting [7]); 97% (active) in assay [1] (setting [8]); 98.7% (active) in assay [1] (at 50.0 µM); 1% in assay [2] (setting [7]); 98% (active) in assay [2] (setting [8]); 95.9% (active) in assay [2] (at 50.0 µM). Moreover, the growth inhibition in assay [3] (setting [7]) is 2%; in assay [3] (setting [8]), 98% (active); in assay [3] (at 50.0 µM), 99% (active); in assay [4] (setting [7]), -8%; in assay [4] (setting [8]), 99% (active); in assay [4] (at 50.0 µM) it was 99% (active). Moreover, the growth inhibition in assay [5] (setting [7]) was 1%; in assay [5] (setting [8]), 96% (active); in assay [5] (at 50.0 µM), 95.6% (active); in assay [6] (setting [7]), 0%; in assay [6] (setting [8]) it was 98% (active); in assay [6] (at 50.0 µM) it was 95.8% (active).
Turning to `CCOC(=O)C(C#N)c1cc(O)c(C(C#N)C(=O)OCC)cc1O` (stereo not given), the growth inhibition in assay [1] (setting [7]) was -2%; in assay [1] (setting [8]), -2%; in assay [1] (at 50.0 µM), -5.45%; in assay [2] (setting [7]) it was -3%; in assay [2] (setting [8]) it was -4%; in assay [2] (at 50.0 µM) it was 6.85%. The growth inhibition in assay [3] (setting [7]) is -4%; in assay [3] (setting [8]), -6%; in assay [3] (at 50.0 µM), -1.65%; in assay [4] (setting [7]), 0%; in assay [4] (setting [8]), -10%; in assay [4] (at 50.0 µM), 55.5%. Also, the growth inhibition is -1% in assay [5] (setting [7]); -5% in assay [5] (setting [8]); 13.4% in assay [5] (at 50.0 µM); -2% in assay [6] (setting [7]); -5% in assay [6] (setting [8]); -6.9% in assay [6] (at 50.0 µM).

The values are drawn from PubChem BioAssay (NCI).
